Bioassay records as filed in PubChem.
Shown is part of a subset that was picked to be rich in hits.
Shh pathway inh – blocks Sonic Hedgehog signaling. Shh-LIGHT2 Gli-luciferase reporter, 30 h. inhibition, % (concentration not given with the values). 22,000 compounds, 2.1% hits. AID 2313;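 active = mean inhibition across valid replicates above about 65%, limit read from the data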;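 also: pathway switched on by Shh-conditioned medium diluted 1 in 25 in low serum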
MITF inh – blocks MITF activity; TRPM1 promoter luciferase, luminescence, 24 h; inhibition, % (test concentration not listed); 37,000 compounds, 0.28% hits; AID 2240; in the data active = inhibition above about 85%;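 also: human melanocyte line stably carrying TRPM1 promoter luciferase reporter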
BJeLR viab HTS – lowers viability of BJeLR cells; 30,000 compounds, 0.64% hits; viability loss activity score, % (no concentration beside the values); BJeLR fibroblasts viability, CellTiterGlo ATP luminescence, 48 h; HRASV12, hTERT and SV40 LT/ST transformed; in the data active = viability loss activity score above about 50%;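 also: higher score means fewer live cells and less ATP luminescence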
An asterisk follows results filed as active; / = no result given.

SMILES	Shh pathway inh	MITF inh	BJeLR viab HTS
N#Cc1c(SCc2ccccc2F)nc(C(F)(F)F)c2c1CCC2	/	/	0
CC1CC[C@]2(C(=O)OC3OC(COC4OC(CO)C(O)C(O)C4O)C(O)C(O)C3O)CC[C@]3(C(=O)O)C(=CCC4[C@@]5(C)CC[C@H](OC6OC(C)C(O)C(O)C6O)C(C)(C)C5CC[C@]43C)C2C1C (stereo partly drawn)	32	18	0
On1onc2c3cc(-c4ccccc4)nc3ccc21	99*	41	61*
CCCCC(=O)Nc1ccc2oc(-c3ccc(O)c(Br)c3)nc2c1	/	/	17
CO[C@@H]1CC(OC2CCC3(C)C(CCC45CCC(C6=CC(=O)OC6)C(C)(CCC43)C5=O)C2)O[C@H](C)[C@@H]1O[C@@H]1O[C@H](CO[C@@H]2O[C@H](CO)[C@@H](O)[C@H](O)[C@H]2O)[C@@H](O)[C@H](O)[C@H]1O (stereo partly drawn)	-34	20	92*
O=C(NCCc1ccccc1)c1cc2ccccn2n1	/	/	2
CCOC(=O)N1CCC(NC(=O)c2snnc2C)CC1	/	/	-3
